Common to all, as to experiment: NCI-60 one-dose screen, 48 h (100 = growth as untreated, 0 = no growth, -100 = all killed)
Common to all, as to conditions: 10 µM unless noted

Test [1] relates to HCT-15 colon.
Test [2] relates to HT29 colon.
Test [3] deals with SNB-75 CNS.
For test [4], the system named is SNB-19 CNS.
For test [5], the system named is U251 CNS.
The test system of test [6] is PC-3 prostate.
Test [7] relates to SK-MEL-5 melanoma.
Test [8] relates to UACC-62 melanoma.
Test [9] deals with LOX IMVI melanoma.
In test [10] the test system is SK-MEL-28 melanoma.

SMILES strings stand for the structures. This is part of a sample that, as a whole, favours compounds with a hit. Of some 83,000 tested, about 20% had one in any assay.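 Single-concentration screen, 48 h exposure, 96-well plates. Endpoint: percent growth. Below 10 = active.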 Values without a mark were called inactive. Active and inactive are the calls of the source.

Take `COc1ccc(/C=c2\c(=O)n(-c3ccccc3)c3nn4c(=O)c(=O)[nH]nc4n23)cc1`: the growth is 106% in [1]; 110% in test [2]; 109% in test [3]; 111% in [4]; 112% in [5]; 102% in test [6]. For the same compound, the growth in [7] is 101%; in test [8], 101%; in test [9], 96.3%; in test [10], 131%.
Take `CC(=O)Nc1ccc(Cl)cc1Cl`: the growth in [1] is 118%; in [2] it was 103%; in [3] it was 91.2%; in test [4], 97.8%; in test [5], 103%; in test [6] it was 308%. For the same compound, the growth in [7] is 95.7%; in [8] it was 96.4%; in [9] it was 93.8%; in test [10], 157%.
As to `C#CC[C@@H]1C[C@]2(C)[C@H]3CC[C@@H]4[C@H]5C(C(=C)C)CC[C@]5(C(=O)NCCN(CCN)CCN)CC[C@@]4(C)[C@]3(C)CC[C@H]2C(C)(C)[C@H]1OC(C)=O` (stereo partly specified), the growth was -52.9% (active) in test [1]; 46.8% in test [2]; 103% in test [3]; 69.8% in [4]; -28.4% (active) in test [5]; 79.9% in test [6]. The growth in test [7] was 96.5%; in test [8], 103%; in [9], 65.5%; in test [10], 105%.
As for `Cc1nc2c(-c3cnc(N)nc3)nc(N3CCOCC3)nc2n1C(C)C`, the growth in test [1] is 10.7%; in test [2] it was 3.37% (active); in [3], -38.8% (active); in [4] it was 10.6%; in test [5], 4.62% (active); in test [6], 14.4%. The growth in test [7] was -21.2% (active); in [8], -39.9% (active); in test [9], -1.69% (active); in test [10], -10.1% (active).
`CNC(=O)c1cc(Oc2ccc(NC(=O)c3nc(S(C)(=O)=O)sc3-c3ccc(F)cc3)cc2)ccn1`: the growth in [1] was 86.4%; in [2], 4.79% (active); in test [3], 113%; in test [4] it was 84.4%; in test [5], 86.6%; in test [6], 71.1%. The growth in test [7] was 90.3%; in [8], 93.3%; in test [9] it was 45.7%; in test [10], 57.9%.
In the case of `CCCCCCCCCCCCCCCCOc1ccc(S(=O)(=O)N(C)C)cc1[N+](=O)[O-]`, the growth in test [1] was 97.2%; in test [2], 96.4%; in [3], 21.2%; in [4], 78.9%; in test [5] it was 50.6%; in [6], 94.4%. Further, the growth was 101% in test [7], 86.7% in test [8], 120% in test [9] and 107% in test [10].
As to `COc1ccc(/C=c2\c(=O)n(-c3ccccc3)c3nn4c(n23)=NNC42CCCCC2)cc1`, the growth in [1] is 102%; in [2], 106%; in test [3], 87.7%; in test [4] it was 93.9%; in [5], 103%; in test [6], 90.1%. Also, the growth in [7] was 100%; in test [8], 93.2%; in test [9], 95.1%; in [10] it was 111%.
On to `N#Cc1ccc(NC(=O)Nc2nc3ccc(OC(F)(F)F)cc3s2)cc1`, for which the growth in test [1] was 0.568% (active); in test [2] it was -3.66% (active); in [3] it was -8.15% (active); in test [4], 15.1%; in test [5] it was 4.34% (active); in test [6], 2.88% (active). Further, the growth in test [7] was -53.3% (active); in test [8], 2.82% (active); in [9] it was 1.35% (active); in [10] it was 19.3%.
Regarding `COc1ccc(/C(=C\c2ccc3c(c2)OCO3)C(=O)Nc2nc3ccc(F)cc3s2)cc1OC`, the growth in test [1] was 108%; in [2], 95.3%; in [3], 90.9%; in test [4] it was 109%; in test [5], 96.2%; in test [6], 88.2%. Besides, the growth in test [7] is 104%; in [8] it was 108%; in [9] it was 101%; in [10], 102%.
On to `N=c1n(Cc2ccccc2)c(N)cc(=O)n1Cc1ccccc1`, for which the growth in [1] is 45.8%; in test [2], 26.8%; in test [3], 36.6%; in test [4], 52.8%; in [5], 25.4%; in test [6] it was 37.5%. Besides, the growth in test [7] was 2.83% (active); in [8] it was 33.8%; in test [9], 14.2%; in [10], 60.8%.
For the compound `CCc1ccc(Nc2cc(C)c3ccc(O)cc3n2)cc1`, the growth in test [1] was 70.7%; in test [2], 19.6%; in test [3], 57.8%; in test [4], 96.5%; in test [5], 60.9%; in test [6], 62.2%. Also, the growth in test [7] was 60.6%; in test [8], 30.8%; in test [9], 48.5%; in [10], 95.6%.
Turning to `NC(N)=N/N=C\c1ccc(OCc2ccccc2)cc1`, the growth in test [1] was 35.7%; in test [2], 16.6%; in test [3], 43.9%; in test [4] it was 70.9%; in test [5] it was 45.7%; in [6], 70.7%. Besides, the growth in [7] is -13% (active); in test [8], 78.2%; in test [9], 59.6%; in [10] it was 87.8%.
Regarding `CCOC(=O)C1=C(C)NC(SCc2nnc(-c3ccc(Cl)cc3)o2)=NC1c1ccc(Cl)cc1` (stereo unspecified), the growth in test [1] was 67.6%; in test [2], 75.2%; in [3] it was 73.7%; in test [4], 73%; in test [5], 73.9%; in test [6] it was 48.8%. The growth is 40.9% in test [7], 49.9% in test [8], 76.9% in [9] and 79.8% in test [10].
On to `CCSc1ccc([C@@H]2[C@@H](N)C(=O)N2c2cc(OC)c(OC)c(OC)c2)cc1`, for which the growth is 19.9% in test [1]; 12.1% in [2]; 36.2% in test [3]; 32% in test [4]; 28.1% in test [5]; 28.5% in test [6]. For the same compound, the growth in test [7] is 20%; in test [8] it was 33.9%; in test [9], 50.7%; in test [10], 61.6%.
Consider `NC(=O)Nc1ccc2ncnc(Nc3cccc(O)c3)c2c1`, for which the growth in [1] is 108%; in test [2] it was 106%; in test [3], 102%; in test [4], 93.1%; in [5], 87.9%; in [6], 102%. Also, the growth was 101% in [7], 105% in test [8], 101% in [9] and 114% in [10].
On to `O=NN(CC(=O)NNc1ccccc1)CC(=O)NNc1ccccc1`, for which the growth was 33.7% in test [1]; 69.2% in test [2]; 90.8% in test [3]; 96.2% in test [4]; 78.8% in [5]; 58.8% in [6]. Further, the growth in [7] is 90.5%; in test [8], 3.99% (active); in test [9] it was 7.04% (active); in test [10], 95.5%.
Consider `CC(=O)c1ccc(-n2c(-c3cc(-c4ccsc4)n[nH]3)n[nH]c2=S)cc1`, for which the growth is 96.5% in test [1]; 94.1% in [2]; 91.2% in [3]; 101% in test [4]; 102% in [5]; 84.3% in test [6]. For the same compound, the growth in test [7] is 101%; in [8] it was 95.9%; in [9], 99%; in test [10] it was 98.8%.
Take `O=C1OCC2=C1C(c1cccc(Br)c1)c1cc3c(cc1N2CCO)OCCO3` (stereo unspecified): the growth is 13.9% in test [1]; 2.11% (active) in test [2]; 28.5% in test [3]; 31.6% in test [4]; 6.01% (active) in test [5]; 25.4% in test [6]. For the same compound, the growth in [7] was 1.61% (active); in test [8] it was 27.3%; in test [9], 23.5%; in test [10], 51.7%.
For the compound `CCN(CC)CCC(CNc1ccnc2cc(Cl)ccc12)c1ccc(O)cc1` (stereo unspecified), the growth is 109% in test [1]; 29.5% in [2]; 85.7% in test [3]; 103% in test [4]; 81.3% in test [5]; 61.1% in test [6]. The growth in [7] is 91.9%; in test [8] it was 103%; in [9], 50.4%; in test [10] it was 107%.
In the case of `CCN1CCN(Cc2ccc(NC(=O)c3nc4ccc5[nH]ncc5c4c4c3CCCC4)cc2C(F)(F)F)CC1`, the growth in [2] was -74.3% (active); in [3], 80.8%; in test [4] it was 13.9%; in [5], -85.7% (active); in test [6], 19.8%; in [7], -75.3% (active). Further, the values for the growth in [8] and in test [9] were -68.7% (active) and -94.6% (active), respectively.
As for `COc1cc(/C=C/c2ccc3c(Br)cc(Br)c(O)c3n2)ccc1O`, the growth in test [2] is 36.7%; in test [3], 36.5%; in test [4], 23.4%; in [5] it was 16.4%; in test [6], 12.9%; in test [7] it was 27.5%. The values for the growth in test [8], in [9] and in test [10] were 10%, 29.5% and 23.3%, respectively.
Take `CO[C@@]12[C@@H]3NC3CN1C1=C(C(=O)C(N)=C(C)C1=O)[C@@H]2COC(N)=O` (stereo partly specified): the growth was -18.1% (active) in test [2]; 2.19% (active) in test [3]; 18.3% in [4]; 13.4% in [5]; 41.8% in test [6]; -96% (active) in [7]. Further, the growth in [8] is -15.9% (active); in test [9] it was -50.2% (active); in test [10], 23%.
Take `COc1ccc(-c2nsc3c2NC(=O)CC3c2ccc3c(c2)OCO3)cc1` (stereo unspecified): the growth is 3.39% (active) in test [2]; 7.61% (active) in [3]; 57.5% in test [4]; 12.2% in test [5]; 3.81% (active) in test [6]; 25.8% in test [7]. Moreover, the growth in [8] is 42.7%; in test [9] it was 37.9%; in [10] it was 56.5%.
With `NNC(=O)Cc1ccccc1`, the growth in test [2] is 101%; in test [3], 77.8%; in [4], 93.1%; in test [5], 91.8%; in [6], 56.9%; in [7] it was 96.9%. Also, the growth in test [8] was 45.8%; in [9], 50.7%; in test [10], 108%.
On to `NS(=O)(=O)c1ccc(N2N=C(c3ccc(Br)cc3)CC2c2cn(-c3ccccc3)nc2-c2ccc(Cl)cc2)cc1` (stereo unspecified), for which the growth in test [2] was 76.6%; in test [3], 92.4%; in [4] it was 96%; in test [5], 86.9%; in test [6], 73.3%; in [7], 99.7%. Further, the growth in test [8] is 82.5%; in test [9] it was 88%; in test [10], 108%.
With `CN1CCN(c2ccc(N3Cc4ccccc4OC4=C3C(=O)c3c(O)ccc(O)c3C4=O)cn2)CC1`, the growth is -42.8% (active) in [2]; -21.8% (active) in test [3]; 11% in test [4]; -4.98% (active) in test [5]; 1.25% (active) in [6]; -61.9% (active) in test [7]. Further, the growth was -59.9% (active) in [8], -71.4% (active) in test [9] and -60% (active) in [10].
With `O=C(/C=C/c1ccccc1)C(Br)C(Br)c1ccccc1` (stereo unspecified), the growth in [2] was -53.5% (active); in test [3] it was 80.1%; in [4], 73.5%; in test [5] it was 42.9%; in test [6] it was 4.21% (active); in test [7], 38.9%. Also, the figures for the growth in [8], in test [9] and in test [10] were 5.9% (active), -68.6% (active) and 11.1%, respectively.

The record behind these values is PubChem BioAssay (NCI).
